Results published in PubChem BioAssay (Tox21).
Records with an inconclusive call do not appear. The source made the active and inactive calls. Unless noted, the call rests on the fitted dose curve; in most records, active means well fitted curve in the direction sought with a large enough effect in the repeat runs; inconclusive means weak or mixed curves; inactive means no such curve, though single readings can be large; an effect the other way counts as inactive or inconclusive.

Assays:
[1] = qHTS assay to identify aromatase inhibitors - cell viability counter screen (AID 743084);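 further: cells stimulated with testosterone during compound exposure; nearly all actives have a fitted effect of over 55% in size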
[2] = target: Aryl hydrocarbon receptor (Homo sapiens) (UniProt P35869); experiment: qHTS assay to identify small molecule that activate the aryl hydrocarbon receptor (AhR) signaling pathway (AID 743085);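 further: HG2L7.5c1 human HepG2 liver cells with stably integrated DRE-driven firefly reporter; series mostly up to about 70 µM; nearly all actives have a fitted effect of over 15% in size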
Aryl hydrocarbon receptor (Homo sapiens), sequence (P35869 whole entry, looked up): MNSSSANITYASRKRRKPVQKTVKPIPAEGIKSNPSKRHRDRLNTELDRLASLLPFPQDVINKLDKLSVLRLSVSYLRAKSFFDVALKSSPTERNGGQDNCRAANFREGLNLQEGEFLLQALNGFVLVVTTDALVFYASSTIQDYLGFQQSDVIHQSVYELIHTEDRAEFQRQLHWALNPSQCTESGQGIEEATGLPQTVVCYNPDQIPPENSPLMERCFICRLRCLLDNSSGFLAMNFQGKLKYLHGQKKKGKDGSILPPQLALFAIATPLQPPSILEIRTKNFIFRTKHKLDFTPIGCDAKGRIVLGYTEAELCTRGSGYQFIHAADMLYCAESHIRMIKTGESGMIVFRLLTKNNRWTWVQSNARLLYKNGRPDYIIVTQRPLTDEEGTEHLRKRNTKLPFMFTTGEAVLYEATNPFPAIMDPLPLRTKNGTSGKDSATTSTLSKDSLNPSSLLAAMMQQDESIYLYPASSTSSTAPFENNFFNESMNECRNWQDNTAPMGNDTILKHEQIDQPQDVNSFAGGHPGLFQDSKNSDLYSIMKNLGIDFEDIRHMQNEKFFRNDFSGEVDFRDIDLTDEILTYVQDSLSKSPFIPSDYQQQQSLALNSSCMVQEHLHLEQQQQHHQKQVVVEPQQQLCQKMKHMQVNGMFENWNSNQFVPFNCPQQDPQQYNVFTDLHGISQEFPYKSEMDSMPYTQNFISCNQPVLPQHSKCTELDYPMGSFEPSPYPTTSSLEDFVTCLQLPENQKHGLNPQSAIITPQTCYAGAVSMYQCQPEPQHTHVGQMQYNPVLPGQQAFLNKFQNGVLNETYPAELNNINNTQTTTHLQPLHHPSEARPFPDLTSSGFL
Outline: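 Luminescence read-out: ONE-Glo reagent, 30 min at room temperature, in HG2L7.5c1 HepG2 reporter cells treated 24 h at 37C. Viability was measured beforehand by CellTiter-Fluor fluorescence after 30 min at 37C.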

[3] = qHTS assay to identify small molecule that activate the aryl hydrocarbon receptor (AhR) signaling pathway - cell viability counter screen (AID 743086);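 further: HepG2 liver cells carrying the AhR DRE luciferase reporter; series mostly up to about 70 µM; nearly all actives have a fitted effect of over 45% in size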
Outline: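 HepG2-AhR-luc (HG2L7.5c1) cells, 4000/well, were preincubated 5 h at 37C, exposed to compound in qHTS format for 24 hr at 37C, then given CellTiter-Fluor for 30 min; viability was read as fluorescence in the reporter wells.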

[4] = target: Peroxisome proliferator-activated receptor gamma (Homo sapiens) (UniProt P37231); experiment: qHTS assay to identify small molecule agonists of the peroxisome proliferator-activated receptor gamma (PPARg) signaling pathway (AID 743094; active means well fitted activation curve with a large enough effect in the signal ratio in the repeat runs, not every such curve was filed as active; the % refers to the signal ratio)
Peroxisome proliferator-activated receptor gamma (Homo sapiens), sequence (P37231 whole entry, looked up): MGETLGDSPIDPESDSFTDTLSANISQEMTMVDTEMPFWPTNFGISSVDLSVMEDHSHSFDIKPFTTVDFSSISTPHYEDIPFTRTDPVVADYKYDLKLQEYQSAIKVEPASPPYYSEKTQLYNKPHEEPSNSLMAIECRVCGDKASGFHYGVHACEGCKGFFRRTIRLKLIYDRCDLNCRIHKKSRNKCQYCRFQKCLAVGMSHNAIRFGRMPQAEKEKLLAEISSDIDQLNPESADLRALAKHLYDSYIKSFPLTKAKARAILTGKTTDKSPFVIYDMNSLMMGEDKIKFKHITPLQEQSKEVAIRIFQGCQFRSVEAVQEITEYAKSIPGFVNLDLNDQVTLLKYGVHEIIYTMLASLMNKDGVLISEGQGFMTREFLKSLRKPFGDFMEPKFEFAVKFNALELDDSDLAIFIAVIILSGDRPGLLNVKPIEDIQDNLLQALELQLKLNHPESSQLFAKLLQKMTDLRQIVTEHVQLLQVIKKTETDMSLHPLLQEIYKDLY
Outline: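 Cell-based bla reporter, HEK293H background, PPARg-driven UAS. Pre-incubation 5 h, 37C, 5% CO2. Compound 17 h, 37C. Substrate 1 h RT; fluorescence.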

[5] = qHTS assay to identify small molecule antagonists of the peroxisome proliferator-activated receptor gamma (PPARg) signaling pathway - cell viability counter screen (AID 743194); further: nearly all actives have a fitted effect of over 55% in size
Outline: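 PPARg-UAS-bla HEK293H cells were plated, rested 5 h at 37 C, then treated with compounds plus rosiglitazone (50 nM final) for 17 h at 37 C; viability was then read by CellTiter-Glo luminescence after 30 min at room temperature.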

[6] = qHTS assay for small molecule agonists of the antioxidant response element (ARE) signaling pathway (AID 743202; active means well fitted activation curve with a large enough effect in the signal ratio in the repeat runs, not every such curve was filed as active; the % refers to the signal ratio)
Outline: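 Following a 16 h, 37 C exposure of reporter HepG2 cells (ARE-driven beta-lactamase, 2,000 cells/well) to compounds, FRET substrate was applied for 2 h at room temperature and fluorescence intensity recorded.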

[7] = qHTS assay for small molecule agonists of the antioxidant response element (ARE) signaling pathway - cell viability counter screen (AID 743203; calls by dose curve; further: nearly all actives have a fitted effect of over 55% in size)
Outline: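 Measured in the same wells as the beta-lactamase ARE reporter, this read-out is CellTiter-Glo luminescence from HepG2 ARE-bla cells given compounds for 16 hrs.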

[8] = qHTS assay for small molecule activators of the heat shock response signaling pathway - cell viability counter screen (AID 743209); further: nearly all actives have a fitted effect of over 50% in size
Outline: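 Same-well multiplex: after 2.5 h room-temperature incubation with LiveBLAzer B/G substrate and fluorescence reading, CellTiter-Glo reagent was added to HSE-bla HeLa cells that had received compound for 5 h at 37 C; luminescence read after 30 min.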

[9] = qHTS assay for small molecule activators of the heat shock response signaling pathway (AID 743210; active means well fitted activation curve with a large enough effect in the signal ratio in the repeat runs, with a control signal flat, not every such curve was filed as active; the % refers to the signal ratio; further: series mostly up to about 63 µM)
Outline: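 Heat shock element–beta-lactamase HeLa reporter cells; qHTS with compounds for 5 h at 37 C; detection by FRET substrate fluorescence after 2.5 h at RT.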

[10] = target: Peroxisome proliferator-activated receptor delta (Homo sapiens) (UniProt Q03181); experiment: qHTS assay to identify small molecule agonists of the peroxisome proliferator-activated receptor delta (PPARd) signaling pathway (AID 743212; calls by dose curve)
Peroxisome proliferator-activated receptor delta (Homo sapiens), sequence (Q03181 whole entry, looked up): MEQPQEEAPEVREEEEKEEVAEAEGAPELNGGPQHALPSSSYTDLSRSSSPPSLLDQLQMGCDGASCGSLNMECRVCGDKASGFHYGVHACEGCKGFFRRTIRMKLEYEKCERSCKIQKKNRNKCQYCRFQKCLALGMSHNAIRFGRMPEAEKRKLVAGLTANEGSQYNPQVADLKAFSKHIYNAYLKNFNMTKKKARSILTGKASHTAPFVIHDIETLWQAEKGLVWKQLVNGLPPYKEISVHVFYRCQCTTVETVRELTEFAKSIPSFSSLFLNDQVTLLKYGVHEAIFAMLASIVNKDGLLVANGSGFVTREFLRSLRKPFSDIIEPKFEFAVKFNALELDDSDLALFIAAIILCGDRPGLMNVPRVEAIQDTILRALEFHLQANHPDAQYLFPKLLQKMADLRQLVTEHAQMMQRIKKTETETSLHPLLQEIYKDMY
Outline: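 Beta-lactamase reporter read by fluorescence (LiveBLAzer B/G FRET, 2 h, room temperature). Test agents, in DMSO, incubated at 37 C with PPARd-bla HEK293H cells.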

[11] = qHTS assay to identify small molecule antagonists of the peroxisome proliferator-activated receptor delta (PPARd) signaling pathway - cell viability counter screen (AID 743213); further: nearly all actives have a fitted effect of over 50% in size
Outline: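 HEK293H cells with the PPARd UAS-bla reporter, co-treated 17 h at 37 C with compounds and L165041 (300 nM final), were lysed with CellTiter-Glo. Luminescence indicated viable cell content.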

[12] = target: Peroxisome proliferator-activated receptor delta (Homo sapiens) (UniProt Q03181); experiment: qHTS assay to identify small molecule antagonists of the peroxisome proliferator-activated receptor delta (PPARd) signaling pathway (AID 743215; active means well fitted inhibition curve with a large enough effect in the signal ratio in the repeat runs, not every such curve was filed as active; the % refers to the signal ratio;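 further: cells stimulated with agonist L165041 at 300 nM final during compound exposure; series mostly up to about 62 µM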)
Outline: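 Fluorescence from cleaved LiveBLAzer B/G FRET substrate (2 h, room temperature) reports PPARd-driven beta-lactamase in HEK293H UAS-bla cells. Cells had been treated 17 h at 37 C with compound plus 300 nM final L165041.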

[13] = qHTS assay to identify small molecule agonists of the farnesoid-X-receptor (FXR) signaling pathway - cell viability counter screen (AID 743218); further: nearly all actives have a fitted effect of over 45% in size
Outline: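 Readout: CellTiter-Glo luminescence, 30 min RT, multiplexed after the FXR-bla FRET reading. HEK 293T FXR-UAS-bla cells received compound 5 h post-plating and were incubated 16 h at 37 C.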

[14] = target: Bile acid receptor (Homo sapiens) (UniProt Q96RI1); experiment: qHTS assay to identify small molecule agonists of the farnesoid-X-receptor (FXR) signaling pathway (AID 743220; active means well fitted activation curve with a large enough effect in the signal ratio in the repeat runs, not every such curve was filed as active; the % refers to the signal ratio)
Bile acid receptor (Homo sapiens), sequence (Q96RI1 whole entry, looked up): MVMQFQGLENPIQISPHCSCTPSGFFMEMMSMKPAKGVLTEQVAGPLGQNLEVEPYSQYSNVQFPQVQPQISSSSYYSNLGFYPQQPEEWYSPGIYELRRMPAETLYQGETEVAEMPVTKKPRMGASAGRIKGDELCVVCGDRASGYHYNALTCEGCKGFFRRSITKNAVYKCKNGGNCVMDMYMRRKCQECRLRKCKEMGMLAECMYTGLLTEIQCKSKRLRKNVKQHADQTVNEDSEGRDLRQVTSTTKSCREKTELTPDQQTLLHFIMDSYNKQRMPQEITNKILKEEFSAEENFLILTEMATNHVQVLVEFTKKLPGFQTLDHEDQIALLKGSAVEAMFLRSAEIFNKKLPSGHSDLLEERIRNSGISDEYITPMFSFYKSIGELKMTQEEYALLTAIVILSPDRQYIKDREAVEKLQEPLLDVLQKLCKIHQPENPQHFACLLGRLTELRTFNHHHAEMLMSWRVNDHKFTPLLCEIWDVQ
Outline: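 FXR-UAS-bla HEK 293T cells carrying a UAS-driven beta-lactamase reporter were plated for 5 h at 37C/5% CO2, then exposed to DMSO-dissolved Tox21 10K compounds for 16 h at 37C. A LiveBLAzer B/G FRET substrate was loaded for 2 h at room temperature before fluorescence reading.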

[15] = qHTS assay to identify small molecule antagonists of the farnesoid-X-receptor (FXR) signaling pathway - cell viability counter screen (AID 743221; active means well fitted cell-killing curve with a large enough effect in the repeat runs, not every such curve was filed as active; further: nearly all actives have a fitted effect of over 50% in size)
Outline: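 HEK 293T FXR-bla cells, 5 h pre-incubation; compound + CDCA 50 uM final, 16 h, 37 C; beta-lactamase FRET read first, then CellTiter-Glo luminescence, 30 min RT.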

[16] = target: Vitamin D3 receptor (Homo sapiens) (UniProt P11473); experiment: qHTS assay to identify small molecule agonists of the vitamin D receptor (VDR) signaling pathway (AID 743222; calls by dose curve)
Vitamin D3 receptor (Homo sapiens), sequence (P11473 whole entry, looked up): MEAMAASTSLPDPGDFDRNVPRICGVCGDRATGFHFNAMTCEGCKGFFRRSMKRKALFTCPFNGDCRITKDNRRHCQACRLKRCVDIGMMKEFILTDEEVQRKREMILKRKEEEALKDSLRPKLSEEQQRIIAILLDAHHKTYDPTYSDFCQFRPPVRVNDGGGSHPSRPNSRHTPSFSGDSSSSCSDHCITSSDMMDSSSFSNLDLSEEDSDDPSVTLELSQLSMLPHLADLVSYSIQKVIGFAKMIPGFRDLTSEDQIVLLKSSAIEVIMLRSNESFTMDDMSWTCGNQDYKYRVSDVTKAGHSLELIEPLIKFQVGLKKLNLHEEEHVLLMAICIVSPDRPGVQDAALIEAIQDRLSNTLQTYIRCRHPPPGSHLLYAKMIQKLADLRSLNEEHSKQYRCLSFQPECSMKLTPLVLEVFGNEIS
Outline: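 Following 4 h attachment at 37C, VDR-bla cells (2,000 per well) received DMSO-dissolved compounds or controls. After 16 h incubation, LiveBLAzer B/G FRET substrate was added and fluorescence read 2 h later at room temperature.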

[17] = qHTS assay to identify small molecule agonists of the peroxisome proliferator-activated receptor delta (PPARd) signaling pathway - cell viability counter screen (AID 743211); further: nearly all actives have a fitted effect of over 55% in size
Outline: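 Read-out: CellTiter-Glo luminescence, 30 min RT, measured in the same wells as the beta-lactamase reporter. Cells: GeneBLAzer PPAR delta UAS-bla HEK293H, 3000 cells/well, compound exposure 17 h at 37C.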

[18] = target: Bile acid receptor (Homo sapiens) (UniProt Q96RI1); experiment: qHTS assay to identify small molecule antagonists of the farnesoid-X-receptor (FXR) signaling pathway (AID 743217; active means well fitted inhibition curve with a large enough effect in the signal ratio in the repeat runs, not every such curve was filed as active; the % refers to the signal ratio)
Outline: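 FRET fluorescence after 2 h room-temperature LiveBLAzer loading gives the readout. Prior step: FXR-bla HEK 293T cells, seeded and incubated 5 h, received test compounds plus 50 uM final CDCA for 16 h at 37 °C.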

[19] = target: Vitamin D3 receptor (Homo sapiens) (UniProt P11473); experiment: qHTS assay to identify small molecule antagonists of the vitamin D receptor (VDR) signaling pathway (AID 743223; active means well fitted inhibition curve with a large enough effect in the signal ratio in the repeat runs, not every such curve was filed as active; the % refers to the signal ratio)
Outline: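 Beta-lactamase reporter read-out: FRET substrate fluorescence after 2 h at room temperature, following 16 h exposure of VDR-bla cells to test compound plus 3 nM (final) 1alpha,25-dihydroxyvitamin D3 agonist at 37C.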

[20] = target: Peroxisome proliferator-activated receptor gamma (Homo sapiens) (UniProt P37231); experiment: qHTS assay to identify small molecule antagonists of the peroxisome proliferator-activated receptor gamma (PPARg) signaling pathway (AID 743191; calls by dose curve; further: series mostly up to about 63 µM; nearly all actives have a fitted effect of over 30% in size)
Outline: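 GeneBLAzer PPARg UAS-bla HEK293H cells carrying a UAS-driven beta-lactamase reporter were plated at 3000 cells/well, preincubated 5 h at 37C, then given compound for 17 h at 37C; LiveBLAzer B/G FRET substrate was read after 1 h at room temperature.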

Measured: Potency

CC(C)COC(=O)CCCCC(=O)OCC(C)C
not listed: [17] | [18] | [19] | [20]
inactive: all other assays above

CC(=O)/C=C/c1ccco1
not listed: [10] | [13] | [14] | [20]
inactive: all other assays above

OCCCCCCCl
not listed: [10] | [12] | [14] | [18] | [20]
inactive: all other assays above

C1=CCC(c2ccccc2)CC1 (configuration not stated)
not listed: [6] | [11] | [14] | [18] | [20]
inactive: all other assays above

Nc1cc(S(=O)(=O)O)ccc1S(=O)(=O)O
not listed: [6] | [12] | [20]
inactive: all other assays above

CCCCOC(=O)[C@@H](C)Oc1ccc(Oc2ccc(C(F)(F)F)cn2)cc1
not listed: [6] | [10] | [11] | [17] | [19] | [20]
inactive: all other assays above

CCCCC/C=C/CC(=O)OC
not listed: [10] | [12] | [14] | [18] | [20]
inactive: all other assays above

CO[Si](CCCCl)(OC)OC
not listed: [6] | [10] | [13] | [14] | [17] | [18] | [19] | [20]
inactive: all other assays above

Cc1ncc([N+](=O)[O-])n1CC(O)CCl (configuration not stated)
not listed: [8] | [10] | [12] | [18] | [20]
inactive: all other assays above

COC(/C=C(\C)CCC=C(C)C)OC
not listed: [6] | [14] | [19] | [20]
inactive: all other assays above

NS(=O)(=O)c1cc2c(cc1Cl)NC(C(Cl)Cl)NS2(=O)=O (configuration not stated)
not listed: [6] | [12] | [19] | [20]
inactive: all other assays above

Cc1cc(C)cc([N+](=O)[O-])c1
not listed: [11] | [13] | [20]
inactive: all other assays above

CCN(Cc1cccc(S(=O)(=O)O)c1)c1ccccc1
not listed: [10] | [12] | [14] | [18] | [20]
inactive: all other assays above

CCCCC(CC)C(=O)OC(C)C (configuration not stated)
not listed: [10] | [12] | [19] | [20]
inactive: all other assays above

FC(F)(F)c1ccc(Cl)cc1Cl
not listed: [10] | [12] | [14] | [18] | [20]
inactive: all other assays above

O=C1OC(=O)c2cc(Oc3ccc4c(c3)C(=O)OC4=O)ccc21
not listed: [10] | [11] | [12] | [13] | [14] | [18] | [19] | [20]
inactive: all other assays above

CC(C)(C)NCCO
not listed: [2] | [10] | [14] | [18]
inactive: all other assays above

CN(C)CCCNCCC#N
not listed: [2] | [10] | [13] | [14] | [18] | [19]
inactive: all other assays above

C1CCN2C[C@@H]3C[C@@H](CN4CCCC[C@@H]34)[C@H]2C1
not listed: [4] | [14] | [18] | [20]
inactive: all other assays above

CC(Cl)COP(=O)(OCC(C)Cl)OCC(C)Cl (configuration not stated)
not listed: [2] | [13] | [14] | [18]
inactive: all other assays above

Cc1cccc(Nc2ccncc2S(=O)(=O)NC(=O)NC(C)C)c1
not listed: [4] | [11] | [13] | [14] | [18]
inactive: all other assays above

COc1ccc(NS(=O)(=O)c2ccc(N)cc2)nn1
not listed: [4] | [12] | [13] | [20]
inactive: all other assays above

F[Si-2](F)(F)(F)(F)F
not listed: [2] | [10] | [18]
inactive: all other assays above
